PubChem BioAssay (NCATS)
Records with an inconclusive call do not appear. A call without a number means that no potency is given here. Values without a mark were called inactive. Calls of active or inactive are those of the source. Calls come from the whole dose curve; as a rule, active = well fitted inhibition curve with a large enough effect; inconclusive = small, poorly fitted or top-dose-only effect; inactive = no such curve, though single readings can be large or run the other way.

Assay: Primary qHTS for inhibitors of nuclear receptor binding SET domain protein 2 (NSD2) in an RCH-ACV wild type WT cells (2C) (AID 1645877); note: nearly all actives have a fitted effect of over 70% in size
Conditions: RCH-ACV (leukaemia line) NSD2 WT (2C) viability, CellTiter-Glo, 72 h; series mostly up to 44.9 µM
Text: Assay Provider: Jonathan D. Licht, MD
University of Florida College of Medicine, Gainesville, FL
Mutations in epigenetic regulators are common in relapsed pediatric acute lymphoblastic leukemia (ALL). Here, we uncovered the mechanism underlying the relapse of ALL driven by an activating mutation of the NSD2 histone methyltransferase (p.E1099K). […] Correction of this mutation restored glucocorticoid sensitivity. The transcriptional response to glucocorticoids was blocked in NSD2 mutant cells due to depressed glucocorticoid receptor (GR) levels and the failure of glucocorticoids to autoactivate GR expression. […] Pre-treatment of NSD2 p.E1099K cell lines and PDX samples with PRC2 inhibitors reversed glucocorticoid resistance in vitro and in vivo.
High-throughput drug screening of isogenic RCH-ACV cell lines was performed at the National Center for Advancing Translational Science (NCATS), National Institutes of Health as previously described (1). Briefly, isogenic RCH-ACV NSD2 p.E1099K mutant (9B) and WT cells (2C) were plated at 500 cells/well in a 1536-well plate with a 72-hour incubation with compounds prior to addition of CellTiter-Glo to assess cell viability. NCATS libraries screened include: NPC, MIPE 5.0, Kinase and NPACT. To determine compound activity in the qHTS assay, the concentration-response data for each sample was plotted and modeled by a four-parameter logistic fit yielding IC50 and efficacy (maximal response) values. The area under the curve (AUC) of the dose-response curve ensures both efficacy (magnitude of cell killing) and potency (concentration that elicits cell killing) are accounted for in the analysis of activity.
1. Tobie D Lee, Olivia W Lee, Kyle R Brimacombe, Lu Chen, Rajarshi Guha, Sabrina Lusvarghi, Bethilehem G Tebase, Carleen Klumpp-Thomas, Robert W Robey, Suresh V Ambudkar, Min Shen, Michael M Gottesman, Matthew D Hall. A High-Throughput Screen of a Library of Therapeutics Identifies Cytotoxic Substrates of P-glycoprotein. Mol Pharmacol. 2019, Nov;96(5):629-640.
In the case of Clc1cccc(SC2CCNCC2)n1, the Potency is reported as “inactive”. For CN1C(=O)COc2c(C(=O)NC3CN4CCC3CC4)cc(Cl)cc21 (stereo not given), the Potency was “inactive”. In the case of CN1CC[C@]23c4c5ccc(O)c4O[C@H]2[C@@H](O)CC[C@H]3[C@H]1C5, the Potency is reported as “inactive”. With CC(C)NC(C)C the Potency was “inactive”. In the case of Clc1ccc(C(c2ccc(Cl)cc2)C(Cl)(Cl)Cl)cc1, the Potency is reported as “inactive”. With CC(Cc1ccccc1)N(C)Cc1ccco1 (stereo not given) the Potency was “inactive”. For C#CC(O)(C=CCl)CC (stereo not given), the Potency was “inactive”. In the case of CCCCCCC(=O)CCCCCC/C=C/C[C@@H](O)[C@H](O)[C@@](N)(CO)C(=O)O, the Potency is reported as “inactive”. With CC(C)(C)NCC(O)c1ccccc1Cl (stereo not given) the Potency was “inactive”. With O=C1OC(CCN2CCCCC2)OC1(c1ccccc1)c1ccccc1 (stereo not given) the Potency was 13.3 µM (active). In the case of C[C@@H](N)[C@@H](O)c1ccccc1, the Potency is reported as “inactive”. In the case of C[C@]12Cc3cn[nH]c3C[C@@H]1CC[C@@H]1[C@@H]2CC[C@@]2(C)[C@H]1CC[C@]2(C)O, the Potency is reported as “inactive”. For CCC1(c2ccccc2)C(=O)N(COC)C(=O)N(COC)C1=O, the Potency was “inactive”. With Nc1nc(N)nc(NC2CC2)n1 the Potency was “inactive”. In the case of [N-]=[N+]=CC(=O)OC[C@H](N)C(=O)O, the Potency is reported as “inactive”. In the case of Cc1ncsc1CCCl, the Potency is reported as “inactive”. With COc1ccc2c(c1OC)C(=O)O[C@H]2[C@@H]1c2cc3c(cc2CCN1C)OCO3 the Potency was “inactive”. For CC(C)=CC1C(C(=O)OCN2C(=O)C3=C(CCCC3)C2=O)C1(C)C (stereo not given), the Potency was “inactive”. In the case of COC(=O)[C@@H](N)CCCN/C(N)=N/[N+](=O)[O-], the Potency is reported as “inactive”. With CC(C)N(CCC(C(N)=O)(c1ccccc1)c1ccccn1)C(C)C (stereo not given) the Potency was “inactive”. In the case of C[C@]12CCC(=O)C=C1CC[C@@H]1[C@H]3CC[C@](C)(O)[C@@]3(C)CC[C@@H]12, the Potency is reported as 21.9 µM (active). In the case of NC(=O)CS(=O)C(c1ccccc1)c1ccccc1 (stereo not given), the Potency is reported as “inactive”. For COP(=S)(OC)Oc1ccc(SC)c(C)c1, the Potency was “inactive”. For C[C@]12CC[C@H]3[C@@H](CCC4=CC(=O)CC[C@@H]43)[C@@H]1CC[C@@H]2OC(=O)CCC1CCCCC1, the Potency was 18.8 µM (active). In the case of O=c1[nH]oc2c1CCNC2, the Potency is reported as “inactive”. With CCN(CCO)CCn1c(Cc2ccccc2)nc2c1c(=O)n(C)c(=O)n2C the Potency was “inactive”. With CCN[C@@H](C)Cc1cccc(C(F)(F)F)c1 the Potency was “inactive”. In the case of CCN[C@@H](C)Cc1ccccc1, the Potency is reported as “inactive”. With NC1=NC(=O)C(c2ccccc2)O1 (stereo not given) the Potency was “inactive”. With COc1cccc2c1C(=O)c1c(O)c3c(c(O)c1C2=O)C[C@@](O)(C(=O)CO)CC3OC1CC(N2CCOC(OC)C2)C(O)C(C)O1 (stereo not given in full) the Potency was 0.0033 µM (active). In the case of CC(=O)NC1CCSC1=O (stereo not given), the Potency is reported as “inactive”. For O=[N+]([O-])O[C@H]1CO[C@H]2[C@@H]1OC[C@H]2O[N+](=O)[O-], the Potency was “inactive”. In the case of O=C(O)c1ccc(=O)[nH]c1, the Potency is reported as “inactive”. With CC[N+]1(CC)CCC(OC(=O)C(O)(c2ccccc2)c2ccccc2)C1 (stereo not given) the Potency was “inactive”. In the case of O=c1[nH]c2ccccc2n1C1CCNCC1, the Potency is reported as “inactive”. In the case of C[C@H]1[C@@H]2Cc3ccc(O)cc3[C@@]1(C)CCN2C, the Potency is reported as “inactive”. For c1ccc2c(c1)sc1ccccc12, the Potency was “inactive”. In the case of C[C@]12CC[C@H]3[C@@H](CC[C@@]45O[C@H]4C(O)=C(C#N)C[C@]35C)[C@H]1CC[C@H]2O, the Potency is reported as 10.6 µM (active). For COC(=O)C(Cl)C(=O)OC, the Potency was “inactive”. Work on Nc1ccn(C[C@@H](CO)OCP(=O)(O)O)c(=O)n1 yielded an activity change, negative = cell killing of -8.19% [at 9.23 µM].
